# Laboratory results reported in the supplement of paper PMC10681739.
# Whole data set: some 4,100 sequences, median “arbitrary fluorescence units” near 780, cut for the highest 2% near 22,000. The sample as a whole holds a higher share of the highest values than the screen did.
# Target: T1, ETS1 (UniProt P14921)
# T1 sequence: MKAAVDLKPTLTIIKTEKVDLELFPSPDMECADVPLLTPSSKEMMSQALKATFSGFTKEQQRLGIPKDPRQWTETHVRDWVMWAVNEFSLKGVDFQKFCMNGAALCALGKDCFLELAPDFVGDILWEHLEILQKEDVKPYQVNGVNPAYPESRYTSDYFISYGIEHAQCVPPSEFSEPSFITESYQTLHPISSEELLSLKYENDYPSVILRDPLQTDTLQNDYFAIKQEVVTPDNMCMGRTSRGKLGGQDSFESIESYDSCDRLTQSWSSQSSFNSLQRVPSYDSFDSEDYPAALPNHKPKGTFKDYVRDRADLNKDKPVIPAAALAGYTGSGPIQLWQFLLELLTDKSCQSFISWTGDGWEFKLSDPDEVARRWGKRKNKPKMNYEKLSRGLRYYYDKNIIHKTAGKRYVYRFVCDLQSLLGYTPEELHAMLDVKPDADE
# Assay: ETS1 binding intensity (PBM fluorescence), ETS1 alone (arbitrary fluorescence units); higher = stronger binding
# Conditions: ETS1 concentration 1 nM; RUNX1 concentration 0 nM
# Procedure: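 gcPBM on 36-bp genomic-derived probes (partner site mutated) containing one ETS1 site and no RUNX1 site. Recombinant human ETS1 (1 nM) was incubated alone or with RUNX1 (25 nM) and detected by anti-ETS1 antibody fluorescence. Values are medians over 4 replicate spots (not normalised). The probes sit in constant array flanks that are not printed.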
row,Sequence,ETS1 binding intensity
1,TAGGTTTGGGGTAGAAGCTGCAGGAACTTCCTGTCC,1710
2,TTTCGAGAAAACCGGAAGTGCGTGGACACGCCCCGC,31500
3,TGCTGCACCCCAGCCCCTTTCTCTTCCGGTTCTAGG,1850
4,GCCGCTGGGTAGGCGGAAGTAGCCGCTGGCATGGCA,2800
5,AATGAGCCCCAGAACCCTTTTCCTTCCGGCCTGCAC,1300
6,CAGATTTCCGGCTTCTGAGGAGCTGCCCTACCCCAG,38200
7,CAGCCAGCGCACCTCCTCCTCAGCTTCCTCTGGTGC,620
8,CGAGAACGGCGCCACTGAGGAACCGGAAACAAGCCA,3230
9,CAGCCGACTTCCGGGGTGGGGCTTGCTGCCGCTGAG,19300
10,CACCTGACTACAAGGCACACGAACATCCTTATCACA,655
11,TGCTTCCGGCGGGCGCTTGCTCCCCGAGGTCGGCAA,24800
12,TTGGTGACCTCTTCCTGTCCGCTGGGGTGTTGTTAC,3680
13,CGGAGCCCAACGACCGGCACTTCCGGGGGGCGGGTG,5010
14,CCGTACTTCCGCTTTACTCAGATTTTGGACCTCGGG,30200
15,TCTCCCTGCCCGCGAGTCAAAGCCACTTCCTTTTCC,917
16,CCCACTTCCTGTCCCTGCATGCTCTGGGGCAGGCAG,31100
17,CTCTTCCGGCCGCGAGGAGCGCGACAGCGGCCCCTG,14400
18,GGCTGCGCCGGCTGGGGTGTTCCTCCGACTTCCGGA,1590
19,TGACAGACCCGGAAATAAGAGGAGACAACACACTTG,4440
20,GAAGGGAGGAAGCCTGAGAACTGTTGTCTCCTGAAG,424
21,TGTTGCCACTGTTAGACTAGAGAGCATCCTGTTGTT,851
22,TACGCACACGCTTCGGGATCCTTCCGCTCCGGGTTA,644
23,CGCCGAACTTCCGGCAGTAAATTCCGTGGATTCCCG,27100
24,ACGCGCGCGGGGGAGGTGGCTTCTTCCGGCCGGGCC,1860
25,GTGGCTGTCGTTGAACTGACTCTCGGGTTTCCGCTC,606
26,AGCCGCCACTTCCTGTCTCTGAGGGTGCATGCTCTT,36000

row,Sequence,ETS1 binding intensity
1,ATTACATCCGGGCTCCGCGACACGCCCGAACCCCAA,25300
2,GCCCACTTCCTGCCGTAAGAGAAATCCACTAACACA,33800
3,CTGCCTTTCCTGCTAGGGTACAAATCACAGCCTTAG,1670
4,GAGCTGCAAGTCACAAAGACCGGAAGTGCGCGTACG,26000
5,AGTAACCAGCAGGCTGTGCCGGCAGGATGTTGTCTT,469
6,AACACTATTTCCTTTCTTGCTGCTCACATTTTAACA,4990
7,CTTACTATATTAACGCCGGTACACATCCGCCCGACA,1800
8,CAGGGATTCCGGCTGAGTGCGGCCCCCTCAGCCTCC,606
9,GGGGGAGTTTTCGGAAGCGCTAACAGCGTTGGGGCC,566
10,CTTCTACTTCCTGCCCCGCCCCCAGCTGTGCTCACA,17900
11,TGGGGCCTTGTTATCACAGCACTTCCTGTTTGCTTT,7990
12,CCTTTGGGGTAGCAGTGGCCCCGCGCGGAGGAAGTT,303
13,CCAACGAGCACTTCCGCTTCCCGAAGCTCCAGCGGC,27700
14,TAGGGGCTGAGGGTCCGGGCGGAAGTGGGGCAGGCG,2500
15,GCACTCATTTCCTGTCCCCTGTAGTTTAAAGGTTTT,19700
16,GGGTCCTTCCGGGTTTTGTGTCGAATCTACGGCGGC,7400
17,TGTTGACTCAGGAAGATGATGGCTGAGGGGGCTGCA,509
18,GGATCGGCCTGAGGTGTGTCTCATTTCCTGTAGGTA,2130
19,GTGATAAGAACGACAGGCCACTTCCCAAAGATCAAA,531
20,CGCCTCATTTCCTGTGCAACTGCTGTAAAAATAGGA,22400
21,GCGGAGCTTGTAGGCCAGGAGGACTTCCGGGTGGGT,2220
22,CAGCATGAGGGTGCACACACCGCTTCCTTAGAGGTT,757
23,ACGGAGCTGTAGTTTAACGTTTCCGGTTAGTGGCTA,9670
24,CACCCTCACGGAAACAGCTGTGTGTAAGCACCTCCA,585
25,GAGAAAGCAGCGCCCCAGCGCGCCTTCCGCCACGCC,328
26,CTCTTGGCGGACGTTCCACATTGCCACTGACTTTGT,616

row,Sequence,ETS1 binding intensity
1,TGACATTTCCGGCCCCACCTCGGCCTGCAGCGCCGC,40200
2,CTCCAAGCCCAGAGAGCACCCCTTCCTGCCCGGACA,737
3,TACAGCTTCCTTCACCCCACTTGGGGCCTGGGTTAC,1140
4,CCCGGAGGACGTCCGGCCTCTGTGAGCCGCCACCTT,4500
5,TTTCTGACTTCCTGTGTGCTTCAGAAACCCCAATGA,25100
6,CCGGGCGCCACTTCCGGTCCCCGTGGACACGTGACC,53800
7,CTTGGGGTCCCCTCGGGTGGTGGCAGGATGTAGGTA,480
8,CTAGCCACCTCGGCCCCACCCTCTTCCGGCCTCAGC,1820
9,CCTGCCTTCCGTCTTCCAGGCAGAACGACAGAGAGG,1710
10,TCGGGCTGCCGAAGAGCAGCTATTTCCTGTCTGCAC,5010
11,GGAGCGCGCTGGGGACGTTTAAAGGAAATTTACAAT,363
12,TGGCGGGAGAACTTCCCCCTGTGCGCTCGCGACGTG,775
13,CCAGGAGGGATGGGGAAGTTCACCAGACACTCCATG,444
14,CTGCAGCGGGGATCCTTGGGGCCCTTCCGGTCGGTG,2190
15,AGCACCCCATTCTACACCTCCAGCTCATCCTGCGTC,389
16,TTCAGGCGGCAAAGAACAGACCTGCAGGAGGAAATA,404
17,CGGCCGCCGTTTAGGGCGGCCCCGGAAGCGGGGCGC,531
18,GCGAGAGGGAGGAAGTGACTCACCAACCCCAACAAA,2690
19,CTCTGGGAGGCCGCCGCTTTCCACCGGAAAGAGGGT,555
20,GCGCAAAGCCGGAAGGAGGGGTTTGGGGCTGGGGAG,4130
21,TACCTACAGGAAATGAGACACACCTCAGGCCGATCC,5550
22,CCTGCTGTGACTTCGGCTGTTTTCCTGGCCTGTGAG,387
23,GGACGCTTCCGGTGGAAGGGAGCTGTTACGGGGCTT,32900
24,AAACCAGAGGAAGTGGATTCCAACTACAAACCTCAC,1830
25,GCAGAGAGGAAGTGTGGGGGTGGAGGAGGCCGAAGA,1840
26,GGCACTTCCGGTCCTGACCTGAAGCGCTCACCGTCA,55000

row,Sequence,ETS1 binding intensity
1,CGGGACAGCGACGGGCCAGGTGACCGGAAGAGGCCG,1770
2,TCTTGTTTCTTCCGTTACCGGAGCGCGGCCACGTGA,2590
3,GGGGCGATTACAGAACGGGTAACTCAGGATGATTCA,541
4,TGTCTCATTTCCTGTAGGTAACAGGCACCAAAATAG,26500
5,AATGAGCCCCAGAACCCTTTTCCTTCCGGCCTGTGC,1520
6,GCTGCTTCCGGCCGCTGGTCGCAGGGCTGAGGGACT,26400
7,CGTTTCCTGTGGCTGCAGCTCTCCCCACGCACACAC,23800
8,TATATGCACAGGAAGTCCCTTACAACCTACTCTGTT,3590
9,GGATTTTGGGGTAGCGAACCCCGGGGCCGGAAGCAG,1080
10,AAGCTTCCTGGCCCTTTAAAAATGGAGGTTCCGCAC,4840
11,CCCCGTTACGCCCATCCGGCTCCCGAATAGGGCGTC,2610
12,GTGGGGCGGGCTTCCGGCGCTCCCACCGTGAGCCGA,8140
13,AGTTGCTAAGGAAATGACTGCCTGCAGCGCCTGGCC,610
14,GGCCTCGCGGCGTCTCTGCTGCTTCCGCCTTCCCGG,854
15,CCCCTCACTTCCCTCAACCCTTCCCATAAACTGGGA,1620
16,CTGAAACAGGAAACAGACAAAGTCACAAGGTTCGCA,5430
17,CCCACCTCGGCCCACGCCGAGCGTGGCGGAACAGCT,385
18,GTGAGCTTCCCGGCGCGCGGGGGGCGGTGCGCCTTC,797
19,TTTCTTCCTGTTTGCATCACCCCAAATCCACTATCA,16900
20,CCAACAGCAGCGCTACTCCCGGCCGCTTCCGCCTGG,748
21,CTGCTTGAGGGTGGAGGGGAGCTTCCGAAGGAGGCC,536
22,TCAGGAGCCACGGACGGGCGGGGCTTCCGGGAGCAA,1170
23,ACCTTCGCCGCTGTCCCCAGCCTCTTCCTGTCCCGG,1130
24,TTTAAGGTTCATGCTGTACTCAGAACATCCTGTTCT,1150
25,GAAGAGACTCCCGCCACCTTGGCCGTTTCCCCTGAT,318
26,ACTTGGCAGTTCCGGGTCCGCGCCCCAGCGCGCCAC,2630

row,Sequence,ETS1 binding intensity
1,TAAAATTTCGGGAGGGGACTTGGTCCTTCCTGTTGC,735
2,AGCTTCCGAGTCTGTTGTGGAGTGGGAACAGCGACT,2510
3,AGCACTTCCGTTTGGGCAGGGCTGAGGGCCGGAGGG,16800
4,CCGCCCACTTCCGTGTGGCCGCCGATTGGTCTTGCC,7350
5,CGCCCCGGCAGCCGCCCACGTCCGGGGGCCAGGCCT,802
6,GGACCGGAAGTTAAGGCGTTCGCGGCGTGTGATAAG,22900
7,CTAGCAGCTTCCGAGGGGGCGGCGGCCGGAGCGAGT,784
8,CAACTCCGGCGCCCTCAGGCCACTTCCGCCTATGTA,4590
9,CCCACTTCCTGTCTGCTTCCCTCCTCCGCTCAGACC,28400
10,GCTTGTCTTCCGGTTTCGTCGCCGCCGTAGGCGCAC,16700
11,GTTGCAAAGGCGCCTACAACTACTTCCGCTTCTAGT,4670
12,CCGGTCGGGGCTGCAGCCGCTTCCGGAGCCGCGGGC,3060
13,GGACCGGAAGTAGGTTTCTACCCGAGCGCATTTTAC,27600
14,CTTATCAACTACCAAGAGACATTTCCCCTTTGTACT,558
15,CCCTCCGGCCCTCAGCCCTGCCCAAACGGAAGTGCT,787
16,GACTTCCTGTTGAAGATTGGCCTCTTCGGTAGCACA,44600
17,CTGACGCATTTCCGGCCTTTGGGGTTGATCGGTCAT,26200
18,GATGGGCTGGGGATGTGGCCTGTTTGCCGCTGGCGA,361
19,CTCCTGGGCTTGTAGTTAGAACATCCTGCAGCAAAG,1130
20,CAAGAGCCGGAAGTCCCTTGTGCCGTAGTCCTTCCC,9220
21,CTGGGGTCGGGGCGAGGGAGCTGCCGGGGAAGTGAG,513
22,TCACAATCGCTCACAAAGACAGGAAGTAACTGTCAG,3450
